Bioassay records (PubChem BioAssay)
Compounds with a hit are over-represented: about 10% of the library has one in this group of screens.
SW480 rereplic – A quantitative high throughput screen for small molecules that induce DNA re-replication in SW480 colon adenocarcinoma cells | AID 624297, 2012 | hit rate 1.8% among 340,000 | Potency, µM (series often up to 46.1 µM), usual class: activators | SW480 DNA re-replication, Hoechst DNA content imaging, 48 h; note: nearly all actives have a fitted effect of over 55% in size
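250 cells/well; 23 nL cpd via pin tool; 48 hr, 37 C, 5% CO2; Hoechst 40 min; imager read of total nuclear intensity, ex 405/em 500-530 nm.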
VP16 counter – VP16 counterscreen qHTS for inhibitors of ROR gamma transcriptional activity. Drosophila S2 Gal4-VP16 UAS-luciferase, luminescence, 20 h. Potency, µM (series often up to 53.6 µM), most hits filed as inhibitors. hit rate 3.5% among 310,000. AID 2546, 2010;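 note: Gal4-VP16 expression switched on by copper sulfate through the metallothionein promoter; nearly all actives have a fitted effect of over 50% in size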
ELG1 DNA repair – qHTS screen for small molecules that inhibit ELG1-dependent DNA repair in human embryonic kidney (HEK293T) cells expressing luciferase-tagged ELG1; HEK293T ELG1-luciferase reporter, luminescence, 16 h; DNA damage induced by 5-fluorouridine; Potency, µM (doses to about 46.1 µM), actives largely listed as inhibitors; hit rate 2.3% among 330,000; AID 504467, 2011; note: nearly all actives have a fitted effect of over 55% in size
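Overnight (16 hr) co-exposure of 2,000 cells/well to 5-fluorouridine and compound at 37 °C preceded detection. Luciferase was quantified via ONE-Glo luminescence; loss of signal denotes inhibition.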
MCF10A rerep – A quantitative high throughput screen for small molecules that induce DNA re-replication in MCF 10a normal breast cells; MCF 10A DNA re-replication, Hoechst nuclear intensity, 48 h; Potency, µM (series often up to 46.1 µM), most hits filed as activators; hit rate 2.9% among 350,000; note: nearly all actives have a fitted effect of over 50% in size
RORg inh – qHTS for inhibitors of ROR gamma transcriptional activity; Nuclear receptor ROR-gamma (Mus musculus), P51450; Drosophila S2 Gal4-RORgamma UAS-luciferase reporter, 20 h; Potency, µM (titrated, usually from 53.6 µM), most hits filed as inhibitors; hit rate 5.4% among 310,000; note: nearly all actives have a fitted effect of over 60% in size
Target sequence (P51450 whole entry, looked up, the tested form may be a part): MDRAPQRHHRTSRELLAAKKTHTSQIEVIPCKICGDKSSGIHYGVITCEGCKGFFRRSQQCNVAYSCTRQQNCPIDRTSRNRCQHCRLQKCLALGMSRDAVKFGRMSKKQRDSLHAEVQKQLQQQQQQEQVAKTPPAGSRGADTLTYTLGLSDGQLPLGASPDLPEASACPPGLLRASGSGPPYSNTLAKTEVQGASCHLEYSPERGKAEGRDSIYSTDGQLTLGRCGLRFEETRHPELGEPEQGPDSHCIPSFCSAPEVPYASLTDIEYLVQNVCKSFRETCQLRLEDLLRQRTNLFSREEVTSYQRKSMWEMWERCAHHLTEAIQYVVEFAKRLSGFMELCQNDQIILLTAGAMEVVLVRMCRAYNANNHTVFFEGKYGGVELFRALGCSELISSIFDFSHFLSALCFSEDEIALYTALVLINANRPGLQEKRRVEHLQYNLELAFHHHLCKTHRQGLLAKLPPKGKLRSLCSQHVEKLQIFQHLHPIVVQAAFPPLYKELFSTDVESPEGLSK
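Luciferase reporter read in Schneider cells carrying Gal4-RORγ (mouse) and UAS-Photinus luciferase; cells given compound 1 h before 700 uM copper sulfate induction, then incubated 20 h at ambient temperature.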
Of the large screens only hits and unclear results are named; the others gave an inactive call. Calls come from the whole dose curve; as a rule, active = well fitted curve in the direction sought with a large enough effect; inconclusive = small, poorly fitted or top-dose-only effect, or another doubt; inactive = no such curve, though single readings can be large; an effect the other way counts as inactive or inconclusive.

S=c1[nH]nc(-c2ccc3ccccc3n2)n1-c1cc(Cl)cc(Cl)c1	VP16 counter 2.24µM, RORg inh 0.794µM
CCc1c(C(=O)NN2C(=O)C3CCCCC3C2=O)csc1C (configuration not stated)	RORg inh inconclusive
CC(C)(C)n1nc2c(c1NC(=O)c1ccccc1C(F)(F)F)CS(=O)(=O)C2	none
CCCn1nnc(NC(=O)c2ccc(-c3cccc(Cl)c3)o2)n1	ELG1 DNA repair inconclusive, MCF10A rerep inconclusive
CCN(CC)C(=O)CSc1ncnc2c1nnn2-c1ccc(OC)cc1	none
O=C(Cc1ccccc1)Nc1ccc(C(=O)NCC2COc3ccccc3O2)cc1 (configuration not stated)	VP16 counter inconclusive, RORg inh inconclusive
O=C(CCCCn1cnc2c(=S)nc[nH]c21)Nc1ccc(C(=O)O)c(O)c1	none (no result: VP16 counter, ELG1 DNA repair, RORg inh)
COc1cc(/C=C(\C#N)c2nc3ccccc3o2)ccc1O	ELG1 DNA repair inconclusive, MCF10A rerep 18µM
Cc1nn(C)c(C)c1CN(C)C(=O)c1nn2c(c1Br)NC(c1cccs1)CC2C(F)(F)F (configuration not stated)	none
COCCN(CCOC)S(=O)(=O)c1ccc(C(=O)Nc2ccncc2)cc1	none
CC(Oc1ccc(Cl)cc1Cl)C(=O)Nc1ccncc1 (configuration not stated)	VP16 counter 20µM, ELG1 DNA repair 5.8µM, MCF10A rerep inconclusive
Cc1cccc(C2N(c3nccs3)C(=O)C3CCCN32)c1 (configuration not stated)	RORg inh inconclusive
O=c1cc(-c2cccc(F)c2)[nH]c2cc(F)ccc12	none (no result: SW480 rereplic, ELG1 DNA repair, MCF10A rerep)
CCOC(=O)CNC(=O)c1sc(NC(=O)c2ccccc2F)nc1C	VP16 counter 2.51µM, ELG1 DNA repair inconclusive, RORg inh inconclusive
CC(C)Sc1nc2c(cnn2-c2ccccc2)c(=O)[nH]1	none
CC(=O)OC[C@H]1O[C@@H](Oc2cc3ccc(=O)oc3cc2OC(C)=O)[C@H](OC(C)=O)[C@@H](OC(C)=O)[C@@H]1OC(C)=O	SW480 rereplic 21µM (no result: VP16 counter, ELG1 DNA repair, RORg inh)
COc1cccc(N2CCN(C(=O)c3cc(-c4ccc(F)cc4)[nH]c3C)CC2)c1	ELG1 DNA repair 21µM, MCF10A rerep inconclusive
COc1cc(/C=N/NC(=S)NCC2CCCO2)cc(OC)c1OC (configuration not stated)	VP16 counter 15.8µM, RORg inh 4.47µM
COc1ccc(C2=C/C(=C\c3ccccc3OC(C)=O)C(=O)O2)cc1	none
COc1ccc(O)c(/C=N/NC(=O)c2c(C)nnn2-c2nonc2N)c1	SW480 rereplic 7.3µM, VP16 counter inconclusive, ELG1 DNA repair inconclusive, RORg inh 11µM
CCOc1ccccc1NC(=O)CC1Nc2cc(C)c(C)cc2NC1=O (configuration not stated)	SW480 rereplic inconclusive, ELG1 DNA repair inconclusive, MCF10A rerep 18µM
Cc1ccc(S(=O)(=O)N2CCN(C(=O)C3CCN(c4ncnc5sc(C)c(C)c45)CC3)CC2)c(C)c1	none (no result: VP16 counter, ELG1 DNA repair, RORg inh)
Cc1[nH]n(C2=NCCS2)c(=O)c1N=Nc1cccc(C(F)(F)F)c1	SW480 rereplic inconclusive, VP16 counter 0.63µM, ELG1 DNA repair 2.9µM, RORg inh 0.28µM
C/C(=N\NC(=O)CCc1ccccc1)c1ccc(Br)cc1	SW480 rereplic inconclusive
CCOC(=O)C1CCN(C(=O)c2ccc(N3CCOCC3)c([N+](=O)[O-])c2)CC1	none (no result: VP16 counter, RORg inh)
CCCN(CC1CC1)C(=S)NC(=O)c1ccc(S(=O)(=O)N2CCOCC2)cc1	VP16 counter 0.89µM, ELG1 DNA repair inconclusive, RORg inh 0.35µM
CCCCc1ccc(NC(=O)N[C@@H](C)C(=O)O)cc1	none
CCN1CCN(c2nc3c(C)cccn3c(=O)c2/C=C(\C#N)C(=O)NC)CC1	MCF10A rerep 5.8µM
C=CCN1C(=O)C(O)(CC(=O)c2ccco2)c2cc(Br)ccc21 (configuration not stated)	SW480 rereplic 13µM, MCF10A rerep inconclusive
Cc1ccc(CN(C)C(=O)CSc2nnc3n2CCCCC3)c(C)c1	none (no result: VP16 counter, RORg inh)
COc1cc(OCc2ccccc2)c(OC)c(OCc2ccccc2)c1	SW480 rereplic inconclusive, MCF10A rerep 16µM (no result: VP16 counter, ELG1 DNA repair, RORg inh)
O=C(Nc1cccnc1)c1ccccc1NS(=O)(=O)c1ccc(F)cc1	ELG1 DNA repair inconclusive, RORg inh inconclusive
O=C1/C(=C/c2ccncc2)Cc2ccccc21	none (no result: VP16 counter, RORg inh)
CCC(=O)NCc1cc(-c2nn(C)c(=O)c3ccccc23)ccc1C	none
COc1ccc(/C=C2\Sc3ccc(C(=O)NCCN4CCCCCC4)cc3N(C)C2=O)cc1	ELG1 DNA repair inconclusive, MCF10A rerep inconclusive
C/C(=N\NC(=S)NCCc1ccccc1)c1ccc(C#N)cc1	SW480 rereplic inconclusive, VP16 counter 8.9µM, MCF10A rerep inconclusive, RORg inh 4µM
Cc1ccc(F)c(C2C3C=CCCC3(C)C(=O)N2Cc2ccccc2)c1 (configuration not stated)	VP16 counter 32µM, RORg inh inconclusive (no result: SW480 rereplic, ELG1 DNA repair, MCF10A rerep)
CCNC(=O)C(=O)N/N=C/c1cc([N+](=O)[O-])ccc1O	VP16 counter inconclusive, ELG1 DNA repair inconclusive, MCF10A rerep inconclusive, RORg inh 11µM
Cc1ccc(C)c(N2C(=N)S/C(=C\c3ccc(-c4ccccc4C(=O)O)o3)C2=O)c1	MCF10A rerep 18µM
C/C(CC(=O)NCc1ccccc1)=N\NC(N)=S	RORg inh 10µM
N=c1c2c(-c3ccccc3)c(-c3ccccc3)n(Cc3ccco3)c2ncn1CCCO	SW480 rereplic inconclusive, VP16 counter 3.2µM, MCF10A rerep inconclusive, RORg inh 3.2µM
COC(=O)c1sc(N/N=C/c2ccc(C(C)C)cc2)nc1C	SW480 rereplic inconclusive, VP16 counter inconclusive, ELG1 DNA repair inconclusive, MCF10A rerep 15µM, RORg inh inconclusive
Cc1nn(-c2ccccc2)cc1/C=N/O	RORg inh inconclusive
CC(C)CC(=O)NS(=O)(=O)c1ccc(NS(C)(=O)=O)cc1	none
CCCCC(=O)NC(=S)NNC(=O)CC	RORg inh 7.9µM
O=C(Nc1ccccc1Cl)C1CCCN(S(=O)(=O)c2cccc3cccnc23)C1 (configuration not stated)	VP16 counter inconclusive, MCF10A rerep inconclusive
Cc1ccc(S(=O)(=O)N2CCN(C(=O)C3CCCCC3)CC2)cc1	SW480 rereplic inconclusive, MCF10A rerep 2.9µM
O=C(N/N=C/c1cccnc1)c1cc(-c2ccccc2)nc2ccccc12	ELG1 DNA repair inconclusive
O=C(O)CCCc1ccc2ccc3cccc4ccc1c2c34	MCF10A rerep 16µM
CCCCN(C)S(=O)(=O)c1ccc(C(=O)Nc2nnc(CSC)o2)cc1	SW480 rereplic inconclusive, VP16 counter 1.1µM, ELG1 DNA repair inconclusive, RORg inh 0.79µM
COc1ccccc1CNC(=O)CCC(=O)N1CCOc2ccc(C)cc21	none
COc1ccccc1-c1cnn2c(NC3CCCC3)cc(C)nc12	VP16 counter inconclusive, ELG1 DNA repair inconclusive, MCF10A rerep 16.4µM, RORg inh 10µM
CCc1ccc(C(=O)COC(=O)c2cc([N+](=O)[O-])ccc2NCCO)cc1	ELG1 DNA repair 15µM
Cc1ccc(/C=C2/NC(=O)N(Cc3ccccc3F)C2=O)s1	MCF10A rerep inconclusive
